PubChem BioAssay (NCI)
The panel holds about 83,000 compounds, 20% with a hit somewhere; the sample as a whole holds those more often.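 Growth was measured after 48 h exposure to one concentration of compound in 96-well plates. Values under 10 count as active.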 The source made the active and inactive calls.

Columns and labels:
Test in all cases: NCI-60 one-dose screen, 48 h (100 = growth as untreated, 0 = no growth, -100 = all killed)
Details in all cases: 10 µM unless noted
NCI-H23 lung = test system: NCI-H23 lung
NCI-H226 lung = test system: NCI-H226 lung
NCI-H322M lung = test system: NCI-H322M lung
HOP-62 NSCLC = test system: HOP-62 NSCLC
NCI-H460 lung = test system: NCI-H460 lung
HOP-92 NSCLC = test system: HOP-92 NSCLC
NCI-H522 lung = test system: NCI-H522 lung
A549/ATCC NSCLC = test system: A549/ATCC NSCLC
786-0 renal = test system: 786-0 renal
DU-145 prostate = test system: DU-145 prostate
K-562 leukemia = test system: K-562 leukemia
MALME-3M melanoma = test system: MALME-3M melanoma
MDA-MB-231 breast = test system: MDA-MB-231 breast
RXF 393 renal = test system: RXF 393 renal
SF-268 CNS = test system: SF-268 CNS
SF-295 CNS = test system: SF-295 CNS
SF-539 CNS = test system: SF-539 CNS
UACC-257 melanoma = test system: UACC-257 melanoma
M14 melanoma = test system: M14 melanoma

Measured: growth

CNCCNc1nc2ccccc2c2c(=O)c3cc(F)ccc3oc12
inactive: NCI-H23 lung 64.8% | NCI-H226 lung 68% | NCI-H322M lung 43.8% | HOP-62 NSCLC 44.2% | NCI-H460 lung 55.8% | HOP-92 NSCLC 33.3% | NCI-H522 lung 58% | A549/ATCC NSCLC 50.8% | 786-0 renal 53.1% | DU-145 prostate 48.6% | K-562 leukemia 56% | MALME-3M melanoma 86.3% | MDA-MB-231 breast 39.2% | RXF 393 renal 59.2% | SF-268 CNS 58.2% | SF-295 CNS 75.4% | SF-539 CNS 58.9% | UACC-257 melanoma 99.4% | M14 melanoma 86.8%

COC(=O)/C(=C\c1ccc(OC)cc1)C(=O)N1c2ccccc2Sc2ccccc21
inactive: NCI-H23 lung 72.7% | NCI-H226 lung 75.1% | NCI-H322M lung 83% | HOP-62 NSCLC 64% | NCI-H460 lung 96.7% | HOP-92 NSCLC 38.7% | A549/ATCC NSCLC 56.2% | 786-0 renal 70.5% | DU-145 prostate 78.5% | K-562 leukemia 11.1% | MALME-3M melanoma 32.9% | MDA-MB-231 breast 54.2% | RXF 393 renal 47.7% | SF-268 CNS 54.6% | SF-295 CNS 38.8% | SF-539 CNS 42.1% | UACC-257 melanoma 65.4% | M14 melanoma 23.3%
active: NCI-H522 lung 2.63%

COc1ccc(-n2ncn(CCCCCCn3cnn(-c4ccc(OC)cc4)c3=O)c2=O)cc1
inactive: NCI-H23 lung 82.9% | NCI-H226 lung 80.3% | NCI-H322M lung 88.4% | HOP-62 NSCLC 89.5% | NCI-H460 lung 103% | HOP-92 NSCLC 89.4% | NCI-H522 lung 76.3% | A549/ATCC NSCLC 96.7% | 786-0 renal 96.7% | DU-145 prostate 101% | K-562 leukemia 72.7% | MALME-3M melanoma 95.7% | MDA-MB-231 breast 87.4% | RXF 393 renal 98.2% | SF-268 CNS 91.4% | SF-295 CNS 93.6% | SF-539 CNS 91.7% | UACC-257 melanoma 101% | M14 melanoma 97.5%

N#Cc1c(N)n2c(nc1=Nc1ccc(Cl)cc1)sc1cc(Cl)ccc12
active: SF-295 CNS -2.32%
inactive: NCI-H23 lung 66.6% | NCI-H226 lung 36.7% | NCI-H322M lung 91% | HOP-62 NSCLC 96.9% | NCI-H460 lung 95.1% | HOP-92 NSCLC 76.6% | NCI-H522 lung 93% | A549/ATCC NSCLC 75.4% | 786-0 renal 51.4% | DU-145 prostate 97.7% | K-562 leukemia 92.1% | MALME-3M melanoma 85.4% | MDA-MB-231 breast 67.1% | RXF 393 renal 65.1% | SF-268 CNS 56.4% | SF-539 CNS 103% | UACC-257 melanoma 54.4% | M14 melanoma 62.2%

CS(=O)(=O)c1ccc(-c2nc3cc(Cl)ccc3n2CC(=O)N/N=C/c2ccc(Cl)cc2)cc1
active: RXF 393 renal -25.1% | SF-295 CNS -36.9% | SF-539 CNS -3.48%
inactive: NCI-H23 lung 60.3% | NCI-H226 lung 84.8% | NCI-H322M lung 70.4% | HOP-62 NSCLC 56.4% | NCI-H460 lung 48.7% | HOP-92 NSCLC 68.1% | NCI-H522 lung 46% | A549/ATCC NSCLC 68.5% | 786-0 renal 16.1% | DU-145 prostate 70.1% | K-562 leukemia 17% | MALME-3M melanoma 46.6% | MDA-MB-231 breast 48.9% | SF-268 CNS 50.2% | UACC-257 melanoma 67.7% | M14 melanoma 61.2%

Cl.Fc1c[c-]c(-c2ccccn2)c(F)c1.[Pt].c1ccc(P(c2ccccc2)C([PH+](c2ccccc2)c2ccccc2)[PH+](c2ccccc2)c2ccccc2)cc1
active: NCI-H23 lung 5.53% | NCI-H460 lung 7.55% | HOP-92 NSCLC -12.9% | MALME-3M melanoma -12.9% | MDA-MB-231 breast -16% | SF-295 CNS 5.14% | SF-539 CNS 9.54% | UACC-257 melanoma 6.42%
inactive: NCI-H226 lung 12.5% | NCI-H322M lung 20.8% | HOP-62 NSCLC 25.9% | NCI-H522 lung 12% | A549/ATCC NSCLC 15.4% | 786-0 renal 22.5% | DU-145 prostate 26.1% | K-562 leukemia 13.6% | RXF 393 renal 13.3% | SF-268 CNS 26.4% | M14 melanoma 18.7%

COc1ccc(C2CC(c3ccccc3)=NN2c2nc(C)c(C(C)=O)s2)cc1 (configuration not stated)
inactive: NCI-H23 lung 99.3% | NCI-H226 lung 101% | NCI-H322M lung 98.6% | HOP-62 NSCLC 101% | NCI-H460 lung 106% | HOP-92 NSCLC 95.4% | NCI-H522 lung 88.3% | A549/ATCC NSCLC 98.7% | 786-0 renal 101% | DU-145 prostate 102% | K-562 leukemia 95% | MALME-3M melanoma 95.2% | MDA-MB-231 breast 96.6% | RXF 393 renal 94.1% | SF-268 CNS 91.3% | SF-295 CNS 99% | SF-539 CNS 94.3% | UACC-257 melanoma 102% | M14 melanoma 97.3%

CSc1ccc(Cl)c(C(=O)Nc2sccc2C(N)=O)c1
inactive: NCI-H23 lung 97.9% | NCI-H226 lung 79.9% | NCI-H322M lung 124% | HOP-62 NSCLC 107% | NCI-H460 lung 101% | HOP-92 NSCLC 75.6% | NCI-H522 lung 92.2% | A549/ATCC NSCLC 85.6% | 786-0 renal 94.2% | DU-145 prostate 102% | K-562 leukemia 110% | MALME-3M melanoma 141% | MDA-MB-231 breast 99% | RXF 393 renal 60.2% | SF-268 CNS 93.7% | SF-295 CNS 123% | SF-539 CNS 99.8% | UACC-257 melanoma 104% | M14 melanoma 123%
